# Measured potencies and affinities stand elsewhere. Active and inactive are the calls of the source.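 How the source made its calls: active means signal-lowering compounds whose fitted half-maximal concentration is at or below twice the top tested dose in every run; inconclusive means runs disagree, flat 30 to 70% inhibition, or poor curve fit; inactive means the rest.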
# Target: Protein S100-A4 (Homo sapiens) (UniProt P26447)
# Assay: human S100A4 peptide interaction inhibition curves – biochemical, fluorescence polarization, cherry-picked hits, dose response (AID 687001)
# Conditions: FP, S100A4/TAMRA-myosin IIA peptide binding; series mostly up to 11 µM
# Protein S100-A4 (Homo sapiens), sequence (P26447 whole entry, looked up): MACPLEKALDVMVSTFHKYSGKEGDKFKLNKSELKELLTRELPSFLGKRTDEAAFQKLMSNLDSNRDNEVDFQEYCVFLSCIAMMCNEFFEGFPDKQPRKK
row,SMILES,outcome
1,Cc1ccc(C(=O)C2=C(O)C(=O)N(Cc3cccnc3)C2c2cccc([N+](=O)[O-])c2)o1 (stereo not drawn),inactive
2,O=C(C[C@H]1CC[C@H](NS(=O)(=O)c2cccc(F)c2)[C@@H](CO)O1)NCc1ccc2c(c1)OCO2,inactive
3,CCOc1cc(/C=N/NC(=O)c2ccc(N(C)S(=O)(=O)c3ccccc3)cc2)ccc1OC,inactive
4,COCCN(C(=O)COC(=O)COc1ccc2ccccc2c1)c1c(N)n(Cc2ccccc2)c(=O)[nH]c1=O,inactive
5,O=C(NCCCN1CCC(Cc2ccccc2)CC1)C1CCC(=O)N1C1CCCC1 (stereo not drawn),inactive
6,O=C(CCC1CCN(C(=O)c2ccco2)CC1)NCc1ccc(F)cc1,inactive
7,COc1cccc(-c2ccc3n(c2=O)C[C@H]2[C@H](CO)[C@@H](C(=O)N4CCOCC4)N[C@@H]32)c1,inactive
8,Cc1cc2cc(CNC(=O)c3ccc(S(=O)(=O)N4CCCC4)cc3)ccc2n1C,inactive
9,Cc1ccc(CNC(=O)Cn2cnc(C(=O)Nc3ccc(C)c(C)c3)n2)o1,inactive
10,COc1ccc(N2CCN(C(=O)[C@H](C)N3C(=O)C4CC=CCC4C3=O)CC2)cc1 (stereo partly drawn),inactive
11,Cc1ccc(S(=O)(=O)Nc2ccc3c(c2)C(=O)N([C@H](C)CO)C[C@@H](C)[C@@H](CN(C)S(=O)(=O)c2ccc(C)cc2)OCCCC[C@@H](C)O3)cc1,inactive
12,CC(NC(=O)c1ccc(N2CCCC2)c([N+](=O)[O-])c1)c1ccc(S(N)(=O)=O)cc1 (stereo not drawn),inactive
13,O=C(C1CCCC1)N1C[C@@H]2[C@H](c3ccccc31)[C@@H](CO)N2C(=O)c1ccccc1F,inactive

# From PubChem BioAssay AID687001 (Broad Institute, 2013)
